PubChem BioAssay (EPA / NIEHS)
The source made the active and inactive calls. The calls were made as follows: active = hit-call score of the fitted dose curve at least 0.9, where 1 is the maximum; inactive = score below 0.9. Peptide text beside a SMILES is read from it.

Each compound was assayed against Transcription factor E2F1 (Homo sapiens) (UniProt Q01094) (assay: ATG_E2F_CIS: Attagene CIS-FACTORIAL HepG2 Assay for human E2F Transcription Factor 1 (AID 2282935)). Details: HepG2 Attagene cis-reporter, E2F reporter RNA transcripts; actives raise or lower the signal.
Sequence of Transcription factor E2F1 (Homo sapiens) (Q01094 whole entry, looked up): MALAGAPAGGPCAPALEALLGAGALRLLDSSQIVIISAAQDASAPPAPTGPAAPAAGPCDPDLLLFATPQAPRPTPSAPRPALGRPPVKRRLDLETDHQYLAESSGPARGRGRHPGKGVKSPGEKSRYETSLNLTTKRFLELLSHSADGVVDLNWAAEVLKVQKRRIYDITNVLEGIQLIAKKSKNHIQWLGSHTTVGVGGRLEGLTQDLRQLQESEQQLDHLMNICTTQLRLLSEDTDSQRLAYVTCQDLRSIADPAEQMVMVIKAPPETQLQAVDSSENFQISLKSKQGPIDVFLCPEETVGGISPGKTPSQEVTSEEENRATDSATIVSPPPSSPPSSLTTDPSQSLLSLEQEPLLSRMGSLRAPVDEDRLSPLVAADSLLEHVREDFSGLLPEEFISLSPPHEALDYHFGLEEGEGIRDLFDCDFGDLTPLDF
Experimental: ATG_CIS is a cell-based, multiplexed-readout assay that uses HepG2, a human liver cell line, with measurements taken at 24 hours after chemical dosing in a 24-well plate.ATG_E2F_CIS is one of 52 assay component(s) measured or calculated from the ATG_CIS assay. It is designed to make measurements of mRNA induction, a form of inducible reporter, as detected with fluorescence intensity signals by Reverse transcription polymerase chain reaction (RT-PCR) and Capillary electrophoresis technology.Data from the assay component ATG_E2F_CIS was analyzed into 1 assay endpoint. This assay endpoint, ATG_E2F_CIS, was analyzed with bidirectional fitting relative to DMSO as the negative control and baseline of activity. Using a type of inducible reporter, measures of mRNA for gain or loss-of-signal activity can be used to understand the reporter gene at the transcription factor-level as they relate to the gene E2F1. Furthermore, this assay endpoint can be referred to as a primary readout, because this assay has produced multiple assay endpoints where this one serves a reporter gene function. To generalize the intended target to other relatable targets, this assay endpoint is annotated to the dna binding intended target family, where the subfamily is E2F transcription factor.
Human liver HepG2 cells are transiently transfected with multiple reporter transcription units (MRTUs) in 6-well plates using FuGene 6 reagent (Roche; 3 ml FuGene/1 mg DNA). The MRTU constructs are regulated by a cis-regulating element (promoter). […] A major difference between the CIS and TRANS system is that in CIS activities of endogenous TFs are measured, whereas the TRANS assay evaluates changes in activities of exogenous, chimeric NR-Gal4 proteins. […] At the end of 24 hour incubation, total RNA was isolated using TriZol reagent (Invitrogen). The isolated RNA is then reverse-transcribed using oligo(dT) primer and Mo-MLV reverse transcriptase (Invitrogen) with DNAse I (Ambion) treatment for 30 min. The one-tenth of the produced cDNA was amplified by PCR using Taq DNA polymerase (Invitrogen) and two reporter sequence-specific primers. The PCR products were fluorescently labeled by primer extension with 6-arboxyfluorescein (6-FAM) 5'-labeled reporter sequence-specific primer (2 min at 95 C, 20 s at 68 C and 10 min at 72 C) and these products were digested with 5U of HpaI (New England Biolabs) for 2h at 37 C. The fragments were purified using Qiaquick PCR columns (Qiagen), analyzed on an ABI 3130xL genetic analyzer (Applied Biosystems) with peak positions identified by using a set of X-rhodamine (ROX)-labeled MapMarker1000 molecular weight standards (BioVentures). The raw capillary electrophoresis data was processed using Attagraph software (Attagene).
For `CCc1occc(=O)c1O`, the outcome was “inactive”.
`COC(=O)[C@H](Cc1ccccc1)NC(=O)[C@@H](N)CC(=O)O` (H-Asp-Phe-OMe) was tested, and the outcome was “inactive”.
With `CCCCCCCCCCCCc1ccc(O)cc1` the outcome was “inactive”.
In the case of `CC(CC(C)C)=NO`, the outcome is reported as “inactive”.
In the case of `C1CCSC1`, the outcome is reported as “inactive”.
With `C=C(C)C1CC=C(C)C(OC(C)=O)C1` (stereo not given) the outcome was “inactive”.
For `CC(C)C(=O)OCCc1ccccc1`, the outcome was “inactive”.
For `OCCCc1ccccc1`, the outcome was “inactive”.
`CCC(C)N` (stereo not given) was tested, and the outcome was “inactive”.
For `Cc1cccc(C(C)(C)C)c1O`, the outcome was “inactive”.
In the case of `Nc1ccc(O)c([N+](=O)[O-])c1`, the outcome is reported as “inactive”.
For `CC(C)c1cccc(C(C)C)c1N`, the outcome was “inactive”.
With `Cc1ccc([N+](=O)[O-])cc1N` the outcome was “inactive”.
In the case of `CC1=CCC(C(C)C)C=C1` (stereo not given), the outcome is reported as “inactive”.
`CCCCC(CC)COC(=O)/C=C/c1ccc(OC)cc1` (stereo not given) was tested, and the outcome was “inactive”.
In the case of `CCCCCCCCCCCC(=O)N(C)CC(=O)O`, the outcome is reported as “inactive”.
For `O=C(Cl)c1ccc(C(=O)Cl)cc1`, the outcome was “inactive”.
For `O=C1c2ccccc2C(=O)c2cc(S(=O)(=O)O)ccc21`, the outcome was “inactive”.
For `CCc1cccc(C)c1N`, the outcome was “inactive”.
With `C=CC(=O)OCCCCCCOC(=O)C=C` the outcome was “inactive”.
`O=C(O)CCC(=O)O` was tested, and the outcome was “inactive”.
For `COC(OC)(C(=O)c1ccccc1)c1ccccc1`, the outcome was “inactive”.
For `CC1=C(O)C(=O)C(C)O1` (stereo not given), the outcome was “inactive”.
`C=CCOC(=O)c1ccc(C(=O)OCC=C)c(C(=O)OCC=C)c1` was tested, and the outcome was “inactive”.
For `CC(C)CCOCc1ccccc1`, the outcome was “inactive”.
For `O=C(OCc1ccccc1)c1ccc(O)cc1`, the outcome was “inactive”.
`Oc1ccc(/C=C/c2cc(O)cc(O)c2)cc1` was tested, and the outcome was “inactive”.
In the case of `CCC(C)C(=O)OC` (stereo not given), the outcome is reported as “inactive”.
For `CC1=CCC2CC1C2(C)C` (stereo not given), the outcome was “inactive”.
For `CCOc1ccc(NC(N)=O)cc1`, the outcome was “inactive”.
In the case of `CCCCCCCCCCCCCc1ccccc1`, the outcome is reported as “inactive”.
With `C=CC(=O)O[C@H]1C[C@@H]2CC[C@@]1(C)C2(C)C` the outcome was “inactive”.
`CC(C)=NNC(N)=S` was tested, and the outcome was “inactive”.
In the case of `CCCCCCOC(=O)CCCCC(=O)OCCCCCC`, the outcome is reported as “inactive”.
In the case of `COC(=O)CC(C)CCC=C(C)C` (stereo not given), the outcome is reported as “inactive”.
For `CCCCCC(=O)OCC`, the outcome was “inactive”.
`CC(=O)/C=C/C1C(C)=CCCC1(C)C` (stereo not given) was tested, and the outcome was “inactive”.
In the case of `C=C(C)C(=O)OCCOC(=O)C(=C)C`, the outcome is reported as “inactive”.
In the case of `O=C(C=Cc1ccccc1)OCCc1ccccc1`, the outcome is reported as “inactive”.
`c1ccc2c(c1)[nH]c1ccccc12` was tested, and the outcome was “inactive”.
